# Screens as filed in PubChem.
# IDE exosite inh: exo-site inhibitors of human insulin-degrading enzyme. P14735. purified IDE, FL-6b probe fluorescence polarization; hits give low values. z-score at 20 µM. 17,000 compounds, 6.3% hits. AID 1259349;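 active = z-score of -3 or lower, meaning strong loss of probe binding signal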;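 note: His-tagged human IDE residues 42-1019 made in E. coli with 30 nM FL-6b probe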
# Target sequence (P14735 42-1019 limits assumed): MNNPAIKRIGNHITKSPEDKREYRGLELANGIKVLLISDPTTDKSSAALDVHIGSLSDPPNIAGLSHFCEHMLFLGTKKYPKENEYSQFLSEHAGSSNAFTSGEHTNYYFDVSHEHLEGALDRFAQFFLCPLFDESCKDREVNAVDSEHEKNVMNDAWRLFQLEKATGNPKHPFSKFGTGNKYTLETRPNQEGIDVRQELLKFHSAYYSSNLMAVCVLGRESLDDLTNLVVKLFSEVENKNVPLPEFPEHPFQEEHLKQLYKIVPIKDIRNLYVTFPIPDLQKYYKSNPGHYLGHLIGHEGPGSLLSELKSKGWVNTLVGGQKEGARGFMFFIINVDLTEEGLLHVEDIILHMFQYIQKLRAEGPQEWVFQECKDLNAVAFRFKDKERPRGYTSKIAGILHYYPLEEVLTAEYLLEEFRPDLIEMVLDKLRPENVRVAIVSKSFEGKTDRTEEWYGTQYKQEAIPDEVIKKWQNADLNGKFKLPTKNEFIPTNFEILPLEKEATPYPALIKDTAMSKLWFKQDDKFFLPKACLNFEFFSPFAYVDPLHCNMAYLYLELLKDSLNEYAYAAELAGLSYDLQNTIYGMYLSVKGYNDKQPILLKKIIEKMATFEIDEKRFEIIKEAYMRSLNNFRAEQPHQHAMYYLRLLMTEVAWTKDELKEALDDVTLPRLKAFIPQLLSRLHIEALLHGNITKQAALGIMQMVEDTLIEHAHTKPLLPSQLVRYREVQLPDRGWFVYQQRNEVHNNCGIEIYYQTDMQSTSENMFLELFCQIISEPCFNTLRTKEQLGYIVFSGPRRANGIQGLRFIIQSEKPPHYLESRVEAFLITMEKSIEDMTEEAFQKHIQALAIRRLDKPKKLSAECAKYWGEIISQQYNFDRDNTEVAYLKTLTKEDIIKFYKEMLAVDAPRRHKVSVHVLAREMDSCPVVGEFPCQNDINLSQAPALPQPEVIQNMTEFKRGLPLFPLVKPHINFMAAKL
# An asterisk follows results filed as active; ! = not active in a repeat. The sample as a whole holds a higher share of hits than the screen did.
SMILES,IDE exosite inh
CCCC#Cc1ccc([C@@H]2[C@H]3CN(C(=O)CN4CCOCC4)CC(=O)N3[C@H]2CO)cc1,4.2
O=C(C1CCC1)N1C[C@H]2[C@@H](c3ccccc31)[C@@H](CO)N2Cc1ccccc1,0.93
CCNC(=O)C[C@@H]1CC[C@H]2[C@@H](COC[C@H](O)CN2C(=O)C2CCCC2)O1,-1.2
C[C@@H]1CN([C@H](C)CO)C(=O)c2cc(N(C)C)ccc2O[C@@H](C)CCCCO[C@@H]1CN(C)S(=O)(=O)c1ccc(F)cc1,0.11
Cc1cccc(-c2ccc([C@H]3[C@@H](CO)N4CCCCN(S(=O)(=O)c5ccccc5C)C[C@@H]34)cc2)c1,3.6
O=C(Nc1ccccc1F)N1CCCCN2[C@H](C1)[C@H](c1ccc(C#Cc3ccccc3)cc1)[C@@H]2CO,-2.1
N#C[C@H]1[C@@H](c2ccccc2)[C@H](CO)N1C(=O)c1ccccc1F,0.2
CC(C)NC(=O)N1CCCCN2[C@H](CO)[C@H](c3ccc(C#Cc4ccccc4F)cc3)[C@@H]2C1,-6.4*
COc1cc(CN2[C@@H]3CNC[C@H]2C3c2ccc(-c3ccccc3)cc2)cc(OC)c1 (stereo not given in full),-2.4
CCCN1[C@H](CO)[C@H](c2ccc(C3=CCCC3)cc2)[C@H]1CNC(=O)NC(C)C,-1.8
C[C@@H](NC(=O)C[C@H]1C=C[C@H](NC(=O)c2cccnc2)[C@@H](CO)O1)c1ccccc1,0.61
O=C(Nc1ccccc1F)N1CC(=O)N2[C@H](CO)[C@H](c3ccc(C#Cc4ccc(F)cc4)cc3)[C@@H]2C1,0.19
O=C(c1ccccc1)N1CC(=O)N2[C@H](CO)[C@@H](c3ccc(C#Cc4ccccc4)cc3)[C@@H]2C1,-0.2
O=C(c1cccnc1)N1CCCCN2[C@H](C1)[C@H](c1ccc(C#Cc3cccnc3)cc1)[C@@H]2CO,-1.5
OC[C@@H]1[C@@H](c2ccc(-c3ccc(F)cc3)cc2)[C@@H]2CN(Cc3cccnc3)CCCCN12,1.2
COc1ccccc1-c1ccc([C@@H]2[C@@H](CO)N3CCCCN(C(=O)CN4CCOCC4)C[C@@H]23)cc1,-6.5*
O=C(Nc1ccccc1F)N1CCCCN2[C@H](CO)[C@H](c3ccc(/C=C/c4ccccc4)cc3)[C@H]2C1,-4.9*
O=C(c1ccc(F)cc1)N1CC(=O)N2[C@H](C1)[C@H](c1ccc(-c3ccccc3F)cc1)[C@@H]2CO,4.9
COCc1cn(CC[C@H]2CC[C@@H](NC(=O)Nc3c(C)noc3C)[C@@H](CO)O2)nn1,0.8
CN(C)CC(=O)N1C[C@@H]2N[C@H](C1)C2c1ccc(/C=C/c2ccccc2)cc1 (stereo not given in full),-5.6*!
CC(=O)N1[C@H](CN(C)C(=O)CN2CCOCC2)[C@@H](c2ccccc2)[C@@H]1CO,1.1
CS(=O)(=O)N1CCCCN2[C@H](CO)[C@H](c3ccc(C4=CCCC4)cc3)[C@@H]2C1,2.1
CO[C@H]1CN(C)C(=O)c2ccc(NC(=O)Nc3c(C)noc3C)cc2OC[C@H](C)N(CCC(F)(F)F)C[C@H]1C,0.063
N#C[C@H]1[C@@H](c2ccc(-c3cccnc3)cc2)[C@@H](CO)N1C(=O)C1CCOCC1,-3*
COCCN(C[C@@H]1[C@@H](c2ccccc2)[C@@H](CO)N1C(C)=O)C(=O)c1cccnc1,-0.06
SMILES,IDE exosite inh
CC(C)C#Cc1ccc([C@@H]2[C@@H](CO)N3C(=O)CN(C(=O)c4ccc5c(c4)OCO5)C[C@@H]23)cc1,0.099
COc1ccc2c3c([nH]c2c1)[C@@H](CO)N(C(=O)c1ccc(F)cc1)CC31CCN(C(=O)NC(C)C)CC1,0.18
Cc1ccccc1-c1ccc([C@H]2[C@H](CO)N3C(=O)CN(C(=O)NC4CCCC4)C[C@@H]23)cc1,-21*
COc1cccc(-c2ccc([C@H]3[C@@H](CO)N4C(=O)CN(C(=O)NC(C)C)C[C@@H]34)cc2)c1,-5.4*
COc1cccc(-c2ccc([C@@H]3[C@H](CO)N4CCCCN(C(=O)c5ccc6c(c5)OCO6)C[C@@H]34)cc2)c1,-1.9
COCC#Cc1ccc([C@H]2[C@@H](CO)N3CCCCN(S(=O)(=O)c4ccccc4F)C[C@H]23)cc1,0.25
COc1ccc(C#Cc2ccc([C@@H]3[C@@H](CO)N4C(=O)CN(C(=O)c5ccncc5)C[C@H]34)cc2)cc1,3.3
N#C[C@@H]1[C@H](c2ccc(-c3cccc(F)c3)cc2)[C@@H](CO)N1c1nc(-c2ccccc2)cs1,0.68
Cn1cnc(S(=O)(=O)N2CCCCN3[C@@H](CO)[C@@H](c4ccc(-c5ccccc5F)cc4)[C@@H]3C2)c1,-5.6*
COc1ccc2c3c([nH]c2c1)[C@@H](CO)N(Cc1cccc(F)c1)CC31CCN(C(C)=O)CC1,-4.2*
N#C[C@@H]1[C@H](c2ccccc2C2=CCCCC2)[C@@H](CO)N1C(=O)c1cccc(F)c1,3.4
CC(C)CC#Cc1ccc([C@H]2[C@@H](CO)N3CCCCN(S(=O)(=O)c4ccc(F)cc4)C[C@H]23)cc1,3.5
CCc1cnc(N2[C@H](C#N)[C@@H](c3ccc(C4=CCCCC4)cc3)[C@@H]2CO)s1,-1.3
CCS(=O)(=O)N1[C@H](C#N)[C@H](c2ccc(C#CCC3CCCC3)cc2)[C@@H]1CO,-0.27
COc1ccc(-c2ccc([C@@H]3[C@@H](CO)N4C(=O)CN(C(=O)c5cccnc5)C[C@@H]34)cc2)cc1,0.76
CN1C(=O)c2cc(NC(=O)c3cccc(F)c3)ccc2OC[C@@H]2O[C@@H](CC(=O)NCc3ccccc3Cl)CC[C@H]21,-0.83
CN1CCN(C(=O)C[C@H]2CC[C@@H]3[C@H](COC[C@@H](O)CN3Cc3cccc(-c4ccncc4)c3)O2)CC1,2.2
CC(C)C#Cc1ccc([C@H]2[C@@H](CO)N3CCCCN(C(=O)Nc4ccccc4)C[C@@H]23)cc1,4.7
C[C@H](CO)N1C[C@H](C)[C@@H](CN(C)C(=O)[C@@H](Cc2ccccc2)N(C)C)OCc2ccccc2-c2ccccc2C1=O,1.1
CCC(=O)N1[C@@H](CO)[C@H](c2ccccc2)[C@@H]1CN(C)C(=O)CN1CCOCC1,-0.67
CCCNC(=O)N1C[C@@H]2N[C@H](C1)C2c1ccc(-c2ccc(F)cc2)cc1 (stereo not given in full),2.2
COc1ccccc1-c1ccccc1[C@H]1[C@H](C#N)N(C(=O)C2CC2)[C@H]1CO,3.4
N#Cc1cccc(-c2ccc([C@H]3[C@H](CO)N4CCCCN(C(=O)Nc5ccccc5)C[C@@H]34)cc2)c1,2.9
Cc1cccc(-c2ccc([C@@H]3[C@H](CO)N4C(=O)CN(C(=O)c5cnccn5)C[C@@H]34)cc2)c1,-11*
Cn1cnc(S(=O)(=O)N2CCCCN3[C@H](C2)[C@@H](c2ccc(-c4ccccc4)cc2)[C@@H]3CO)c1,-1.5
CCCNC(=O)N1[C@@H]2CNC[C@H]1C2c1ccc(/C=C/c2ccccc2)cc1 (stereo not given in full),-7.5*
CN1CCN(C(=O)C[C@H]2CC[C@@H]3[C@H](COC[C@@H](O)CN3CC3CCCCC3)O2)CC1,-0.5
COc1ccccc1C#Cc1ccc([C@H]2[C@@H](CO)N3CCCCN(S(C)(=O)=O)C[C@H]23)cc1,-9.9*
COc1ccc(-c2ccc([C@H]3[C@@H](C#N)N(C(=O)C4CCCC4)[C@@H]3CO)cc2)cc1,3.2
CO[C@@H]1CN(C)C(=O)c2cc(NC(=O)c3ccc(F)cc3)ccc2OC[C@H](C)N(C(=O)CC2CC2)C[C@@H]1C,1.1
